Hits are enriched below; roughly 3.3% of the tested compounds scored in any of these assays.
Mcl-1 Bim block: inhibitors of Bim-Mcl-1 interaction, human; inhibition, % at 10 µM; AID 1009; Bead-based flow cytometry, Bim peptide-Mcl-1 binding; Q07820; actives 0.1% (n = 190,000); in the data active = inhibition above about 40%
Target sequence (Q07820 whole entry, looked up): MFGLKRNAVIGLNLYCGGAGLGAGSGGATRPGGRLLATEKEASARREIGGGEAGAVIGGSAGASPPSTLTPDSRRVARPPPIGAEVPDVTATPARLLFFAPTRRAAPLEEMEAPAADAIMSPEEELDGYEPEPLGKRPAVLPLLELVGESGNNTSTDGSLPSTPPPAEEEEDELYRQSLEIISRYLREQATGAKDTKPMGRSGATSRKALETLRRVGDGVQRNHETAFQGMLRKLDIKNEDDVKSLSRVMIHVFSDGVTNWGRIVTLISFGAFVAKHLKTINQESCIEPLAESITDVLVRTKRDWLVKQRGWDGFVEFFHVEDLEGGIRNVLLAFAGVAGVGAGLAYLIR
Mcl1-Noxa inh: disrupts binding of human Mcl-1 to Noxa peptide; inhibition, % at 21.7 µM; actives 1.5% (n = 220,000); AID 1022; TR-FRET Mcl-1/Noxa peptide binding, 2 h; Q07820;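 active = compounds that cut the protein-peptide binding signal by more than 50% relative to plate controls in a single-dose test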;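 note: His-tagged Mcl-1 with rhodamine Noxa BH3 peptide and terbium anti-His antibody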
Mcl1 Bid PPI: disrupts binding of human Mcl-1 to Bid peptide; actives 0.97% (n = 220,000); AID 1021; Q07820; TR-FRET Mcl-1/Bid-Dy647 peptide binding, 1536-well; inhibition, % at 21.7 µM;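 active = compounds that cut the binding signal by more than half at the single screening dose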;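 note: His-tagged Mcl-1 with europium anti-His antibody binding Bid BH3 peptide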
eIF4E-4G inh: inhibitors of eIF4E and eIF4G interaction in translation initiation; TR-FRET eIF4E-eIF4GI(517-606) binding, 2 h; P63073+Q04637; inhibition, % at 21.7 µM; actives 0.37% (n = 220,000)
NCF1 inh: inhibitors of human p47phox binding. P14598. p47phox/p22phox peptide binding, fluorescence polarization, 2 h. inhibition, % at 24.7 µM. actives 0.53% (n = 220,000). AID 1274
14-3-3 Bad PPI: disrupts binding of bovine 14-3-3 zeta to phospho-Bad peptide. P63103. TR-FRET 14-3-3zeta/Dy647-pBad peptide displacement, 1 h. inhibition, % at 21.7 µM. actives 0.71% (n = 220,000);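 active = inhibition above about 70%, limit read from the data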
Target sequence (P63103 whole entry, looked up): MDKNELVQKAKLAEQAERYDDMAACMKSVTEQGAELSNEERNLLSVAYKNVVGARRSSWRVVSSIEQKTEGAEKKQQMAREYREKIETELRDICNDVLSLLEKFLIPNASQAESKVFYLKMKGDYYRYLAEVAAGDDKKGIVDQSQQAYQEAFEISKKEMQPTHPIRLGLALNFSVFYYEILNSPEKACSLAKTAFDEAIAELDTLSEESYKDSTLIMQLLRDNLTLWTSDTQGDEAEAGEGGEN
A number is an active result; - = inactive; . = not tested or not shown; [ ] = remark or other dose.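 Rule for the calls, unless noted: active = inhibition above about 30% (limit read from the data); inactive = the rest.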

SMILES | Mcl-1 Bim block | Mcl1-Noxa inh | Mcl1 Bid PPI | eIF4E-4G inh | NCF1 inh | 14-3-3 Bad PPI
O=C(OCCN1C(=O)c2cccc3c(N4CCOCC4)ccc(c23)C1=O)c1cc(Cl)cc(Cl)c1 | - | - | - | 33[fluorescence artefact?] | - | -
NNC(=O)c1cc2cc3ccccc3nc2s1 | - | - | - | - | - | -
COc1cc(/C=N/O)ccc1Oc1ccc([N+](=O)[O-])cc1[N+](=O)[O-] | - | - | - | - | - | -
O=S(=O)(c1ccccc1)N1CCN(c2ccnc3cc(Cl)ccc23)CC1 | - | - | - | - | - | 71
CCCCCCCCCC[n+]1cccc2c3ccccc3ccc21 | - | - | - | - | 50.0 | -
c1ccc(CNc2nc(NCc3ccccc3)c3ccccc3n2)cc1 | . | 60 | - | - | 88 | -
O=C(Nc1cccc(-c2nc3ncccc3o2)c1)c1sc2ccccc2c1Cl | - | - | - | - | 67 | -
COCc1ccc(C(=O)N2CCCC(C(=O)c3cc(F)ccc3F)C2)s1 (centres undefined) | - | - | - | - | - | -
COc1ccc(CN(C(=O)c2cc(=O)c3cc(C)cc(C)c3o2)C2CCS(=O)(=O)C2)cc1 (centres undefined) | . | - | - | - | - | -
O=C(O)/C=C/C(=O)Nc1ccc2c(c1)NC(=O)CO2 | - | 50.8 | - | - | - | -
Cc1ccc(C(=O)N[C@H](C(=O)OCc2cc(=O)n3c(n2)sc2ccccc23)C(C)C)cc1 | - | 58 | - | - | - | -
Oc1cccc(/C=N/Nc2nn3cnnc3c3ccccc23)c1 | . | - | - | - | - | -
Cc1ccc(OCc2nnc(SCC(=O)NCc3ccco3)n2C)cc1 | - | - | - | - | - | -
O=C1c2cccnc2C(Nc2cccc(F)c2)N1Cc1ccco1 (centres undefined) | - | - | - | - | - | -
CC(=O)N1c2ccccc2Nc2ccccc21 | - | - | - | - | - | -
CC(=O)Nc1cccc(-c2cn3ccccc3n2)c1 | - | - | - | - | - | -
CN(C)/C=C1\N=C(c2cccs2)OC1=O | - | - | - | - | - | -
COc1ccccc1NC(=O)Cn1cnc2c(nnn2-c2ccc(C)cc2)c1=O | - | - | - | - | - | -
COC(=O)CSc1ncnc2c1sc1nc(-c3ccco3)c3c(c12)CC(C)(C)OC3 | - | 76 | - | . | - | .
O=C1OC(c2ccco2)=N/C1=C\c1ccc(-c2cccc(C(F)(F)F)c2)o1 | - | - | - | - | - | -
CCCCC1=CC2=CC(=O)C(C)(OC(=O)c3cnc4ccccc4n3)C(=O)C2=CO1 (centres undefined) | . | 62 | - | - | - | -
Cc1cc(C)cc(OCC(=O)O/N=C(\N)c2ccccc2Cl)c1 | . | - | - | - | - | -
Cc1ccc2nc(-c3ccsc3)c(NC3CCCC3)n2c1 | - | - | - | - | - | -
COc1ccc(NC(=O)c2noc3c2CCC3)cc1 | - | - | - | - | - | -
CCOC(=O)CNC(=O)CSc1nnc(SCC(=O)NCC(=O)OCC)s1 | - | - | - | - | - | -
SMILES | Mcl-1 Bim block | Mcl1-Noxa inh | Mcl1 Bid PPI | eIF4E-4G inh | NCF1 inh | 14-3-3 Bad PPI
COc1ccc(C)cc1-n1nnnc1SCC(=O)NC(=O)NCc1ccco1 | - | 62.3 | - | - | - | -
COC(=O)/C(=C/c1cn(C(C)=O)c2ccccc12)[N+](=O)[O-] | . | 61 | - | - | - | -
Cc1ccc2nc(-c3ccc(NC(=O)COC(=O)c4ccc([N+](=O)[O-])o4)cc3)sc2c1 | - | 71 | 62 | - | - | -
Cc1ccc(S(=O)(=O)n2[nH]c(=O)c(CCO)c2C)cc1 | - | - | - | - | - | -
CCOc1ccc(/C=N/NC(=O)c2cc(-c3cccn3C)n[nH]2)cc1 | - | - | - | - | - | -
O=C(/C=C/c1ccc(Br)cc1)N1CCN(c2cccc(C(F)(F)F)c2)CC1 | - | - | 61 | - | - | -
CC(C)OC(=O)CSc1nnc2n1C(C)(C)Cc1ccccc1-2 | - | - | - | . | - | .
O=C(N/N=C/c1cccnc1)C1CC1(c1ccccc1)c1ccccc1 (centres undefined) | - | - | - | - | - | -
O=C(Nc1ccc2nc3ccccc3nc2c1)c1ccccc1 | - | 81 | - | - | - | -
COc1ccc(O)c(/C=N/NC(=S)Nc2cccc(S(=O)(=O)N(C)C)c2)c1 | - | - | - | - | - | -
Cn1c(-c2ccc(F)cc2)cnc1NCc1ccccc1 | - | - | - | - | - | -
Cc1[nH]c2ccccc2c1/C=C/c1nc2ccccc2c(=O)[nH]1 | . | 74.5 | 63.7 | - | - | 82.0
COc1ccc(CCNS(=O)(=O)c2ccc3c(c2)OCCO3)cc1 | - | - | - | - | - | 83.9
Cc1c(NC(=O)c2cc(CC(C)C)on2)c(=O)n(-c2ccccc2)n1C | - | - | - | 34[fluorescence artefact?] | - | -
Cn1c(=O)nc2n(Cc3ccccc3)c3cccc(Cl)c3cc-2c1=O | - | - | 62 | - | - | -
CCCN1CCc2c(sc(NC(=S)NC(=O)c3ccccc3)c2C#N)C1 | - | - | - | - | - | 90
COc1cccc2c(=S)c(CCC(C)=O)c(C)[nH]c12 | - | 100 | - | - | - | -
CC(C)C1N(C(=O)CN2CCCCC2)CCN1S(=O)(=O)c1ccccc1 (centres undefined) | - | - | - | - | - | -
CCN(CC)c1ccc(/C=N/Nc2ccccc2)c(O)c1 | - | 57 | - | - | - | -
CCOc1ccccc1NC(=O)N1CCC(NC(=O)c2cccc(C)c2)CC1 | - | - | - | 56 | - | 80[fluorescence artefact?]
Cc1ccc(NC(=O)CN(C)C(=O)COc2ccc(C(=O)c3ccc(F)cc3)cc2)cc1 | - | - | - | - | - | -
Cc1ccc(N(Cc2cc3cc(C)ccc3[nH]c2=O)C(=O)c2cccs2)cc1 | - | - | 61 | - | - | -
C=CCC1(/C=N/O)CCOC(C)(C)C1 (centres undefined) | . | - | 98 | - | 64 | -

Screening data from PubChem BioAssay.
